A short description of experiment [1]: A CellTox Green Cytotoxicity Assay to monitor cytotoxicity in HepG2 cells - 16 hour (AID 1224876). Note: nearly all actives have a fitted effect of over 45% in size. Note: potency is the fitted concentration of half-maximal effect. The essentials:
(§1)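 Read-out is fluorescence of a cyanine dye excluded from live cells that stains DNA of dead HepG2 cells, with signal proportional to cytotoxicity. Plates were read at 0, 8, 16, 24, 32 and 40 h after compound addition.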

Experiment [2] can be described thus: qHTS RealTime-Glo MT Cell Viability Assay in HepG2 cells - 32 hour (AID 1224877). Note: nearly all actives have a fitted effect of over 55% in size. The essentials:
(§2)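 HepG2 suspension premixed with RealTime-Glo reagents is plated at 600 cells per well and left 5 h at 37 C/5% CO2. Compounds in DMSO then go in, and bioluminescence reflecting viable cell number is recorded over 40 h.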
(In general: qHTS replaces the single test concentration by a dilution series.)

Experiment [3] can be described thus: A CellTox Green Cytotoxicity Assay to monitor cytotoxicity in HepG2 cells - 24 hour (AID 1224878). Note: nearly all actives have a fitted effect of over 45% in size. Note: potency is the fitted concentration of half-maximal effect. The essentials: as §1
Experiment [4] in a line: qHTS RealTime-Glo MT Cell Viability Assay in HEK293 cells - 0 hour (AID 1224880). Note: top concentration of the series differs between compounds; nearly all actives have a fitted effect of over 45% in size. The procedure, abridged:
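Cells were seeded together with NanoLuc luciferase and a prosubstrate that viable cells reduce to a luciferase substrate. After a 5 h incubation at 37 C/5% CO2, compounds were added and luminescence was measured repeatedly during 40 h of treatment.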

The nature of experiment [5]: A CellTox Green Cytotoxicity Assay to monitor cytotoxicity in HEK293 cells - 32 hour (AID 1224881). Note: nearly all actives have a fitted effect of over 40% in size. The procedure, abridged: (§3)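 Nonlytic real-time cytotoxicity: HEK293 + CellTox Green reagent plated, 5 h preincubation, pintool compound addition (23 nL in DMSO), 37 C for 40 h, fluorescence measured at successive time points.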
Experiment [6] is described as follows: A CellTox Green Cytotoxicity Assay to monitor cytotoxicity in HepG2 cells - 0 hour (AID 1224882). Note: nearly all actives have a fitted effect of over 35% in size. The procedure, abridged:
as §1

Experiment [7] can be described thus: A CellTox Green Cytotoxicity Assay to monitor cytotoxicity in HepG2 cells - 32 hour (AID 1224883). Note: nearly all actives have a fitted effect of over 50% in size. Note: potency is the fitted concentration of half-maximal effect. The procedure, abridged: as §1
Experiment [8] is described as follows: A CellTox Green Cytotoxicity Assay to monitor cytotoxicity in HEK293 cells - 8 hour (AID 1224884). Note: nearly all actives have a fitted effect of over 35% in size. The essentials:
as §3

A short description of experiment [9]: qHTS RealTime-Glo MT Cell Viability Assay in HepG2 cells - 16 hour (AID 1224885). Note: nearly all actives have a fitted effect of over 50% in size. The procedure, abridged:
as §2

Experiment [10] can be described thus: A CellTox Green Cytotoxicity Assay to monitor cytotoxicity in HepG2 cells - 40 hour (AID 1224879). Note: nearly all actives have a fitted effect of over 40% in size. The procedure, abridged: as §1

From PubChem BioAssay (Tox21) come the findings set out here.

Unmarked numbers belong to inactive results. Records with an inconclusive call do not appear. Activity calls are given as the source filed them. Calls come from the whole dose curve; as a rule, active = well fitted curve in the direction sought with a large enough effect in the repeat runs; inconclusive = weak or mixed curves; inactive = no such curve, though single readings can be large; an effect the other way counts as inactive or inconclusive.
% is set by controls: 0 for no effect and ±100 for the full control effect.

As to `Nc1c(NC/C=C\COc2cc(CN3CCCCC3)ccn2)c(=O)c1=O`, the cytotoxicity increase in experiment [1] was -12.5% [at 15.8 µM]; in experiment [5], 6.07% [at 15.8 µM]; in experiment [7], -13.1% [at 15.8 µM]; in experiment [8] it was 3.26% [at 15.8 µM]. Besides, the values for the activity change, negative = cytotoxic in experiment [2] and in experiment [9] were 0.449% [at 15.8 µM] and 3.45% [at 15.8 µM], respectively. Further, the cytotoxicity in experiment [3] is -15.2% [at 15.8 µM]; in [6] it was -10.4% [at 15.8 µM]. Further, the activity change, negative = cytotoxicity in experiment [4] was 11.6% [at 15.8 µM].

As to `Cc1nc2n(c(=O)c1CCN1CCC(C(=O)c3ccc(F)cc3)CC1)CCS2`, the Potency result in [1], in [3], in experiment [5], in [6], in experiment [7] and in experiment [8] was “inactive” each time. In addition, the compound was classed as inactive in experiment [2], in [4] and in experiment [9].

Consider `CCS(=O)(=O)CCn1c([N+](=O)[O-])cnc1C`, for which the Potency result in [1], in experiment [3], in [5], in [6], in experiment [7] and in experiment [8] was “inactive” each time. For the same compound, the compound was classed as inactive in experiment [2], in experiment [4] and in experiment [9].

As for `CCOC(=O)C(=O)c1csc(NC=O)n1`, the Potency entry in experiment [1], in experiment [3], in [5], in experiment [6], in experiment [7] and in experiment [8] was “inactive” in each case. Moreover, the compound was called inactive in experiment [2], in [4] and in experiment [9].

`O=P(O)(O)OCC(O)CO` (stereo unspecified): the Potency result in experiment [1], in experiment [3], in [10], in experiment [5], in experiment [6] and in experiment [7] was “inactive” in each case. Besides, the call in experiment [2] and in experiment [9] was inactive.

As for `CC(C)C(=O)Nc1cccc(C(F)(F)F)c1`, the Potency entry in experiment [1], in [3], in experiment [5], in [6], in experiment [7] and in experiment [8] was “inactive” each time. For the same compound, the compound was classed as inactive in [2], in experiment [4] and in [9].

Regarding `Cc1ccc(S(=O)(=O)NC(=O)NC2CCCCCCC2)cc1`, the result in experiment [2], in experiment [4] and in experiment [9] was inactive. The Potency entry in experiment [3], in experiment [10], in [5], in experiment [6], in experiment [7] and in [8] was “inactive” each time.

For the compound `COc1ccc(NS(=O)(=O)c2ccc(N)cc2)nn1`, the Potency entry in experiment [1], in [3], in [5], in [6] and in experiment [8] was “inactive” throughout. Moreover, the compound was classed as inactive in experiment [2] and in experiment [4].

Take `Cc1cc(C)cc([N+](=O)[O-])c1`: the Potency result in experiment [1], in experiment [5], in experiment [6] and in experiment [8] was “inactive” throughout. In addition, the result in [2], in [4] and in [9] was inactive. In experiment [3], the Potency was 55.6 µM (active).

As for `CCCCOC(=O)[C@@H](C)Oc1ccc(Oc2ccc(C(F)(F)F)cn2)cc1`, the outcome in experiment [2], in experiment [4] and in experiment [9] was inactive. Also, the Potency result in experiment [3], in experiment [10], in experiment [5], in experiment [6], in [7] and in [8] was “inactive” in each case.

With `CN=C(NC#N)NCCSCc1csc(N=C(N)N)n1`, the Potency result in experiment [1], in [3], in experiment [5], in experiment [6], in experiment [7] and in experiment [8] was “inactive” in each case. Also, the result in experiment [2] and in experiment [9] was inactive.

In the case of `Nc1cc(S(=O)(=O)O)ccc1S(=O)(=O)O`, the Potency result in experiment [1], in experiment [3], in experiment [5], in experiment [6] and in [7] was “inactive” each time. The compound was called inactive in experiment [2], in [4] and in experiment [9].

Turning to `CC(C)COC(=O)CC(C(=O)OCC(C)C)S(=O)(=O)O` (stereo unspecified), the Potency entry in experiment [1], in experiment [3], in experiment [5], in [6], in [7] and in experiment [8] was “inactive” in each case. Further, the call in [2] and in experiment [9] was inactive.

As to `O=c1[nH]c(=O)c2ccccc2o1`, the outcome in experiment [2], in experiment [4] and in [9] was inactive. Moreover, the Potency entry in experiment [3], in [10], in experiment [5], in [6], in experiment [7] and in experiment [8] was “inactive” in each case.

For the compound `CCOc1ccc(NC(=O)OC(C)C)cc1OCC`, the Potency entry in [1], in experiment [3], in experiment [5] and in experiment [6] was “inactive” throughout. Also, the result in [2] and in experiment [9] was inactive.

In the case of `C=C(C)C(=O)OC`, the call in [2], in [4] and in [9] was inactive. For the same compound, the Potency result in experiment [3], in [10], in experiment [5], in [6], in experiment [7] and in experiment [8] was “inactive” in each case.

`C=C[Si](C)(C)O[Si](C)(C)C=C`: the Potency result in [1], in experiment [3], in experiment [5], in experiment [6] and in [7] was “inactive” throughout. In addition, the compound was classed as inactive in experiment [2], in experiment [4] and in [9].

With `C=C(C)[C@@H]1CC[C@@H](C)C[C@@H]1O`, the Potency entry in experiment [1], in [3], in experiment [5], in experiment [6] and in experiment [7] was “inactive” in each case. The call in experiment [2], in experiment [4] and in experiment [9] was inactive.

Take `CC(=O)N(CC(O)CO)c1c(I)c(C(=O)NCC(O)CO)c(I)c(C(=O)NCC(O)CO)c1I` (stereo unspecified): the compound was classed as inactive in experiment [2] and in [4]. Further, the Potency entry in experiment [3], in experiment [10], in experiment [5], in [6], in [7] and in [8] was “inactive” throughout.

Take `O=C(CN1CCN(Cc2ccc3c(c2)OCO3)CC1)N1c2ccccc2Sc2ccccc21`: the Potency result in experiment [1], in experiment [3], in experiment [5] and in experiment [6] was “inactive” in each case. The compound was classed as inactive in experiment [2] and in experiment [9].

Regarding `CCCCCCCCCCCCCCCC(=O)NCCO`, the figures for the Potency in experiment [1], in experiment [3] and in experiment [7] were 8.49 µM (active), 8.49 µM (active) and 9.52 µM (active), respectively. Besides, the result in experiment [2], in experiment [4] and in [9] was inactive. For the same compound, the Potency entry in experiment [5] is “inactive”.

In the case of `CCCCC[Si](OCC)(OCC)OCC`, the call in experiment [2] and in experiment [4] was inactive. In addition, the Potency entry in experiment [3], in experiment [10], in [5], in experiment [6] and in experiment [7] was “inactive” throughout.

For the compound `CCCO`, the Potency result in [1], in experiment [5], in experiment [6] and in [8] was “inactive” each time. The compound was classed as inactive in [2], in experiment [4] and in experiment [9].

As to `COC(=O)CCC(=O)O`, the Potency entry in experiment [1], in experiment [3], in experiment [5] and in experiment [6] was “inactive” throughout. Moreover, the compound was classed as inactive in experiment [2], in experiment [4] and in experiment [9].

For the compound `Cc1c(C(C)C)c(=O)n(-c2ccccc2)n1C`, the Potency entry in experiment [1], in experiment [3], in [5], in [6], in experiment [7] and in experiment [8] was “inactive” in each case. For the same compound, the result in [2] was inactive.

As to `CO/N=C(/C(=O)N[C@@H]1C(=O)N2C(C(=O)O)=C(Cn3nnc(C)n3)CS[C@H]12)c1csc(N)n1`, the Potency entry in [1], in [3], in [5], in experiment [6] and in experiment [8] was “inactive” throughout. Moreover, the call in experiment [2] and in [9] was inactive.
